# Only a selection was taken, and hits are over-represented in it overall.
# Tb PYK inh = qHTS of Trypanosoma Brucei Inhibitors. 0.12% of 410,000 active. Potency, µM (series often up to 76.8 µM), for inactives: at the highest dose activity, negative = inhibition, most hits filed as inhibitors. TbPYK enzyme, Kinase-Glo Plus ATP luminescence, 45 min. pyruvate kinase (Trypanosoma brucei), Q57TT1. AID 624173, 2012; also: potency is read from the fitted curve at half-maximal effect; % is scaled to controls: 0 for no effect and ±100 for the full control effect; nearly all actives have a fitted effect of over 50% in size
#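 Activity of T. brucei pyruvate kinase was followed by Kinase-Glo Plus luminescence after the enzyme reacted 45 min at room temperature with 130 uM ADP (final) and substrate. Test compounds were added before ADP at multiple concentrations.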
# LmPK inhibitor = qHTS Assay for Inhibitors of Leishmania Mexicana Pyruvate Kinase (LmPK) | purified LmPK, Kinase-Glo ATP luminescence, 1 h | Potency, µM (series often up to 57.5 µM), for inactives: at the highest dose activity change, negative = inhibition, usual class: inhibitors | 0.37% of 290,000 active; also: potency is read from the fitted curve at half-maximal effect; % is scaled to controls: 0 for no effect and ±100 for the full control effect
# Target sequence (Q27686 whole entry, looked up): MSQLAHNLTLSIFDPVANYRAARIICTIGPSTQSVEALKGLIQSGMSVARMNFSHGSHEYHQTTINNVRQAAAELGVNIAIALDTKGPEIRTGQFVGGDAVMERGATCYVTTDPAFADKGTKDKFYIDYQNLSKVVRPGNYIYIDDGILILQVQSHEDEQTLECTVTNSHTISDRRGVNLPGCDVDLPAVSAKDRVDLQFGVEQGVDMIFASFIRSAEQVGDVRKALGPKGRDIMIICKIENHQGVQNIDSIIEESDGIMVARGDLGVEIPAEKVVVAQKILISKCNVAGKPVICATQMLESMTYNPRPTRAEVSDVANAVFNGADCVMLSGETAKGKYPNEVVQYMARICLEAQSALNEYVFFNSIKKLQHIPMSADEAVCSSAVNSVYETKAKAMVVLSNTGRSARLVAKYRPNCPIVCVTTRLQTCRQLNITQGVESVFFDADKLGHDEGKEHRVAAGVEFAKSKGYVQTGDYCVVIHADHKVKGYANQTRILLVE
#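 Purified LmPK (0.1 nM) with 0.5 mM PEP and 0.1 mM ADP in imidazole buffer pH 7.2 with MgCl2/KCl, 1 h at room temperature. ATP formed was read by luciferase luminescence and normalized to no-enzyme and uninhibited controls.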
# FBPA Giardia inh = qHTS Assay for Inhibitors of Fructose-1,6-bisphosphate Aldolase from Giardia Lamblia; purified Giardia FBPA; Potency, µM (top dose mostly 59.6 µM), for the others: at the highest dose activity, negative = inhibition, usual class: inhibitors; 0.71% of 290,000 active; also: potency is read from the fitted curve at half-maximal effect; % is scaled to controls: 0 for no effect and ±100 for the full control effect; nearly all actives have a fitted effect of over 55% in size
#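 Giardia FBPA (40 nM reagent) was preincubated 10 min at RT with compound (up to 57.5 uM final), then substrate plus GAPDH/TPI/NAD/arsenate coupling system with diaphorase/resazurin was added; resorufin fluorescence (525/598 nm) was read after 20 min.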
# Cycloheximide cs = Cycloheximide Counterscreen for Small Molecule Inhibitors of Shiga Toxin; cell reporter, cycloheximide protein synthesis inhibition counterscreen; max response, %; 12% of 300,000 active; in the data active = max response mostly above about 13%, no sharp cut-off; inactive = mostly below about 14%; also: read at 38.3 µM for the half of the compounds with a filed dose; 0% is about no effect
# Sm TGR inh = qHTS Assay for the Inhibitors of Schistosoma Mansoni Peroxiredoxins; 3% of 360,000 active; purified TGR, DTNB reduction, TNB absorbance 405 nm; Potency, µM (highest dose often 114 µM), for the others: top-dose activity change, negative = inhibition, hits mostly inhibitors; also: potency is read from the fitted curve at half-maximal effect; % is scaled to controls: 0 for no effect and ±100 for the full control effect; nearly all actives have a fitted effect of over 60% in size
#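 Kinetic colorimetric format: TGR-catalysed, NADPH-driven DTNB reduction monitored via TNB absorbance. Enzyme dispensed at 20 nM; compound exposure 15 min at room temperature before reaction start.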
# Shiga toxin inh = A qHTS for Small Molecule Inhibitors of Shiga Toxin; Vero cells, Shiga toxin protein synthesis inhibition reporter; 9.2% of 290,000 active; inhibition, % at 38.7 µM; in the data active = inhibition mostly above about 28%, no sharp cut-off; inactive = mostly below about 43%; also: 0% is about no effect
# * hit, by the source's call; ? = inconclusive; · = no result shown; [ ] = another dose, or the depositor's remark. Unless noted, calls follow the shape of the dose curve; as a rule, active = well fitted curve in the direction sought with a large enough effect; inconclusive = small, poorly fitted or top-dose-only effect, or another doubt; inactive = no such curve, though single readings can be large; an effect the other way counts as inactive or inconclusive.
SMILES,Tb PYK inh,LmPK inhibitor,FBPA Giardia inh,Cycloheximide cs,Sm TGR inh,Shiga toxin inh
CCCN1CCC(=O)N(C(CSc2ccc(Br)cc2)c2ccccc2)CC1 (centres undefined),·,·,10%,50*,·,77*
Cc1ccc2c(c1)C(c1ccc(F)cc1)N(C(=O)COc1ccc(Cl)cc1Cl)CC(=O)N2 (centres undefined),2%,·,·,·,13%,·
Cc1ccc(CNC(=O)c2oc3ccc(S(=O)(=O)N4CCC(C)CC4)cc3c2C)cc1,1%,·,·,·,0%,·
COc1ccc(CN=C2NN=C(c3cccc(OC)c3)CS2)cc1,?,-6%,3%,42*,-8%,82*
CCCC(O)(CCN1CCCCC1)c1ccc(OCC)cc1 (centres undefined),-4%,4%,-5%,-2,4µM*,-10
Cc1ccc(OCc2nc(-c3ccc(C(=O)N4CCN(c5ccccc5F)CC4)cc3)oc2C)cc1,1%,·,·,·,1%,·
CCOc1ccc(-c2nnc(-c3ccccc3)o2)cc1,-16%,?,0%,29*,-8%,77*
COc1ccc(C(=O)OCC(=O)c2ccc3c(c2)NC(=O)CO3)cc1OC,0%,·,·,·,·,·
O=C(O)/C=C\c1ccc(Cn2ccnc2)cc1,-4%[33.2 µM],·,-13%[21.7 µM],·,·,·
Cc1nnc(NC(=O)CSCc2cc(=O)c3ccc(C)c(C)c3[nH]2)s1,1%,·,·,·,-2%,·
COc1ccc(C)cc1NC(=O)C1CCN(S(=O)(=O)c2ccc3[nH]c(=O)oc3c2)CC1,1%,·,·,·,2%,·
O=C1c2ccccc2C(=O)N1CCn1c(=O)oc2ccccc21,2%,-1%,-1%,31*,4%,41*
Clc1cccc(CSc2nnc(-c3c[nH]c4ccccc34)o2)c1,3%,-2%,-18%,9.8*,-7%,9
N#CC1=C(Nc2ccc(Br)cc2)CCC1,9%,1%,?,-1,?,23
Cc1ccc(/C=C/C(=O)NCC2COc3ccccc3O2)o1 (centres undefined),?,-23%,-16%,16*,?,18
CCc1ccc(NC(=O)c2cnc(SC)nc2C)cc1,-11%,4%,-6%,29*,-8%,42
C=C(C)C1CCC(C)C(OC(C)=O)C1 (centres undefined),·,·,6%,-7,·,-2
Cc1cc2ccccc2n1CCNC(=O)c1cccs1,-14%,1%,-13%,17*,?,32*
CCc1nonc1NC(=O)c1oc2ccc(C)cc2c1C,-2%,-2%,·,36*,0%,45*
Cc1csc2nc(COC(=O)c3cccc(NC(=O)COc4ccccc4Cl)c3)cc(=O)n12,-12%,·,·,·,-2%,·
O=C(NCc1ccc(Cl)cc1)c1ccc(OCC2CCCO2)cc1 (centres undefined),6%,-2%,-2%,-3,1%,14
Cc1ccc(-c2cc(C(=O)O)c3cc(Br)ccc3n2)o1,10µM*,-25%,?,7,2µM*,13
CCOC(=O)c1sc(NC(=O)CSc2nc3ccccc3s2)c(C(=O)OCC)c1C,·,5%,2%,1,-9%,-1
COc1ccc(N(C(=O)c2ccco2)C(C(=O)NC2CCCCC2)c2cccs2)cc1OC (centres undefined),-10%,-2%,3%,-2,-8%,-6
Cc1ccc(C)c(OCc2cc(C(=O)N3CCN(c4ccccc4)CC3)no2)c1,7%,-8%,·,93*,-28%,98*
SMILES,Tb PYK inh,LmPK inhibitor,FBPA Giardia inh,Cycloheximide cs,Sm TGR inh,Shiga toxin inh
Cc1ccc(NC(=O)CN(C)C(=O)c2nn(C)c(=O)c3ccccc23)cc1,5%,-2%,1%,-2,20%,-3
CN(CC(=O)Nc1ccc(F)cc1F)S(=O)(=O)c1cccc2nsnc12,-6%,·,·,·,5%,·
O=C(Nc1nnc(-c2ccccc2)o1)Nc1ccccc1Cl,2%,0%,1%,15*,0%,17
COc1ccc2cc(/C=C/C(=O)N3CCN(CC(=O)N4CCCCCC4)CC3)ccc2c1,-2%,-6%,3%,37*,-13%,44*
CCOC(=O)C1CCCN(C(=O)/C=C/c2ccccc2)CC1 (centres undefined),0%,·,·,·,·,·
COC(=O)CCCC1=CC2=C(c3ccccc3)C(=O)C(C)(OC(=O)C3CCCC3)C(=O)C2=CN1CCc1c[nH]c2ccccc12 (centres undefined),-7%,-4%[11.5 µM],?,3,8.9µM*,-11
Cc1cccc(Oc2ccc(Cl)cc2N)c1,-3%,3%,-8%,34*,4%,89*
Cc1ccc(OCC(=O)NCC(=O)OCc2cc(=O)n3nc(CC(C)C)sc3n2)cc1,5%,·,·,·,3%,·
CCOc1ccc(N(CC(=O)Nc2ccc(C)c(C)c2)S(C)(=O)=O)cc1,-9%,7%,13%,78*,2%,107*
COc1cccc(CNC(=O)c2ccc(-c3nc(CS(=O)(=O)c4ccccc4)c(C)o3)cc2)c1,-2%,·,·,·,28µM*,·
Cc1ccccc1/C(N)=N/OC(=O)/C=C/c1ccccc1,1%,-14%,1%,44*,-2%,159*
Cn1nccc1C(=O)Nc1ccc(Cl)cc1,-10%,-23%,-1%,28*,11%,68*
CC1CCN(C(=O)/C(=C\c2ccco2)NC(=O)c2ccccc2)CC1,-2%,2%,2%,0,-35%,2
CC1=C(C(N)=O)N2C(=O)[C@@H](NC(=O)Cc3ccccc3)C2SC1 (some centres undefined),·,·,0%,·,·,·
NC1=Nc2ccccc2Oc2ccccc21,0%,0%,-2%,0,32%,-3
Cc1ccc2cc(C3CC(c4ccco4)=NN3S(C)(=O)=O)c(Cl)nc2c1 (centres undefined),-5%,2%,-7%,8,11µM*,-2
Cc1ccc(C(C)C)c(OCC(=O)Nc2ccc(N3CCOCC3)cc2N2CCOCC2)c1,-5%,·,·,·,-5%,·
CCOC(=O)c1ccc(NC(=O)c2c(NCc3sccc3C)sc3c2CCCCC3)cc1,?,·,·,·,50µM*,·
C=CCNC(=O)c1ccc(-c2cccc([N+](=O)[O-])c2)o1,-2%,-2%,-8%,37*,?,69*
CC(Sc1nnnn1C1CCCC1)C(=O)Nc1cccc(S(=O)(=O)N2CCOCC2)c1 (centres undefined),0%,·,·,·,-4%,·
CCOC(=O)C1(Cc2cccc(Cl)c2)CCCN(C(=O)CN2C(=O)CSC2=O)C1 (centres undefined),1%,-1%,-7%,36*,2%,46*
C[C@@H](CO)NC(=O)c1ccc2c3n(nc2c1)-c1ccccc1CO3,?,14µM*,0%,17*,13%,8

# Bioassay records: PubChem BioAssay, National Center for Advancing Translational Sciences (NCATS)
